From PubChem BioAssay AID1981 (Southern Research Specialized Biocontainment Screening …, 2009)
Out of some 2,200 compounds screened, about 480 (22%) were called active. These entries were drawn from the full list. Results with a measured potency or affinity are listed apart. Values without a mark were called inactive. No rule for the calls is given here.

test: S. Typhimurium GFP fluorescence modified counterscreen for PhoP regulon inhibitor project dose response (AID 1981); details: 4 h; series mostly up to 150 µM; inhibition: at the top concentration;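 also: 0% = induced DMSO wells and 100% = uninduced wells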

Structure (SMILES) | inhibition
O=C(c1ccc(F)cc1)C(CN1CCOCC1)c1ccccc1 (stereo not drawn) | 21.6%
O=C(NCc1ccccn1)Nc1cccc(Cl)c1 | -8.94%
COCCNCCOc1ccccc1-c1ccccc1 | -1.68%
COc1cc(OC)c(NC(=O)Nc2ccc(OC)c(OC)c2)cc1Cl | -16.1%
Cc1ccc2cc(CN(CCO)Cc3nnnn3Cc3ccc(F)cc3)c(=O)[nH]c2c1 | 0.75%
CCOC(=O)C(NS(=O)(=O)c1ccccc1)(C(F)(F)F)P(=O)(OCC(C)C)OCC(C)C (stereo not drawn) | -13.7%
Cc1cc2cc(CNS(=O)(=O)c3ccc4ccccc4c3)ccc2n1C | 37.5%
O=C(c1ccccc1)c1coc2ccc(O)c(Cl)c12 | -10.4%
C#CCOc1ccc(Cl)cc1/C=N/O | 16.2%
CC(C)CNC(=O)c1ccc(COc2ccc(Cl)cc2Cl)o1 | -5.81%
Cc1ccc(SC(c2ccc(C)cc2)C(Cn2cncn2)C(=O)c2ccccc2)cc1 (stereo not drawn) | 3.76%
Cc1cccc(NC(=S)NC(NC(=O)c2ccco2)C(Cl)(Cl)Cl)c1 (stereo not drawn) | -18.9%
CCOC(=O)C1=C(C)N=c2s/c(=C\c3ccncc3)c(=O)n2C1c1ccc2c(c1)OCO2 (stereo not drawn) | 21.9%
CCOc1ccc(S(=O)(=O)NNC(=S)Nc2ccc(Br)cc2)cc1 | 11.2%
CCOC(=O)c1c(NC(=O)COc2ncnc3ccccc23)sc(C)c1CC | 1.74%
O=C1C(Nc2ccccc2)=C/C(=N/S(=O)(=O)c2cccs2)c2ccccc21 | 21.6%
Cc1cc(C)c2cc(CN(Cc3cccnc3)C(=O)c3ccc(F)cc3)c(Cl)nc2c1 | 4.89%
COc1ccc(C(C)=O)c2c(O)cccc12 | 2.41%
CCN(CC)CCNC(=O)c1cn(CC)c2cc(N3CCN(C(=O)c4ccco4)CC3)c(F)cc2c1=O | 29.5%
CN(C)CCNC(=O)c1ccc(COCC(F)(F)F)cc1 | 5.66%
COc1ccc(S(=O)(=O)N2CCN(C(=O)c3c(C)nn(-c4ccccc4)c3Cl)CC2)cc1 | -6.66%
Cn1c(-c2ccc3c(c2)OCO3)cnc1NCc1cccc(Cl)c1 | 3.03%
O=C(NCCN1CCOCC1)c1ccc2ccccc2c1 | -7.47%

Structure (SMILES) | inhibition
Fc1ccccc1CCNCc1cccc(Cl)c1Cl | -9.53%
O=C(Cc1ccccc1)NCc1ccc(F)cc1 | -4.57%
c1coc(CNc2c3c(nc4ncnn24)CCCC3)c1 | 4.68%
O=S(=O)(Nc1ccc2c(c1)nc1n2CCN(Cc2ccccc2)C1)c1ccc(F)cc1 | 35.4%
CCn1c(SCC(=O)Nc2ccc3c(c2)oc2ccccc23)nnc1-c1ccc(N)cc1 | 7.32%
CC1(C)CC(=O)C2=C(C1)N(c1ccc(F)cc1)C(N)=C(C#N)C2c1cccs1 (stereo not drawn) | -7.31%
O=C(Oc1ccc(N(Cc2cccs2)C2=NS(=O)(=O)c3ccccc32)cc1)c1ccc(Cl)cc1 | -4.74%
O=C(NCCNc1ccc([N+](=O)[O-])cc1C(F)(F)F)c1ccccc1F | -2.86%
O=C(Nc1cnc2ccccc2c1)N1CCOCC1 | -0.26%
CCOC(=O)N1CCN(S(=O)(=O)c2ccc(C(=O)NNc3nc4c(C)cc(C)cc4s3)cc2)CC1 | 23.2%
O=C(c1ccco1)c1cn(CC(=O)N2CCCc3ccccc32)c2ccccc12 | 0.78%
O=c1cc(O)nc(SCc2ccccc2Cl)[nH]1 | 13.7%
Cc1cc(C(=O)N2CCN(C/C=C/c3ccccc3)CC2)no1 | 1.76%
Cc1[nH]c2ccccc2c1C(c1ccncc1)N1CCN(c2ccc(F)cc2)CC1 (stereo not drawn) | 10.1%
Cn1cc(-c2nnnn2-c2cccc(C(F)(F)F)c2)c(C(F)(F)F)n1 | -4.52%
COC(=O)CSc1nc(SCc2ccccc2Cl)nc2c1CCCC2 | -9.78%
c1ccc(-c2cc(CSc3nc4ccccc4[nH]3)on2)cc1 | 7.53%
N#Cc1nc(Cc2cccc3ccccc23)oc1NCCCN1CCOCC1 | 5.53%
Cc1nc2cc(NC(=O)N3CCN(c4ccccn4)CC3)ccc2o1 | -5.86%
Oc1ccc(C2NCc3ccccc3-n3cccc32)cc1Cl (stereo not drawn) | -3.11%
CC(=O)c1sc(NC(=O)COc2ccc([N+](=O)[O-])cc2)nc1C | 8.86%
CCn1c(SCc2ccc(F)cc2)nc2ccccc2c1=O | 2.23%
CCCCCc1ccc(OCCC[n+]2ccccc2)c(CCCCC)c1 | 12.3%

Structure (SMILES) | inhibition
O=C(CSC1CCCCC1)Nc1ccccc1Br | -7.98%
COc1ccc(NC(C)C(=O)Nc2ccc(C(C)(C)C)cc2)cc1Cl (stereo not drawn) | -0.84%
Cc1cccc(-n2c(O)c(C=NCc3cccnc3)c(=O)[nH]c2=O)c1C | -13.1%
Cc1ccc(C(C[N+](=O)[O-])c2c(C)cc3ccccn23)cc1 (stereo not drawn) | 36.1%
O=C(O)CCS(=O)(=O)c1ccc(-c2ccccc2)cc1 | -5.08%
CNC(=O)CSc1nnc(-c2cccnc2)n1CCc1ccccc1 | -12.9%
Cc1ccc(-c2nc3ccccc3[nH]2)cc1NC(=S)NC(=O)c1ccccc1Br | 19.1%
Cc1ccc(OCc2nnc(SCC(=O)Nc3ccc4c(c3)OCO4)n2C)cc1 | 0.07%
CCOc1ccc(/C(O)=C2\C(=O)C(=O)N(CCN(C)C)C2c2cccc(OC)c2OC)cc1Cl (stereo not drawn) | 10.6%
O=C(Cc1cccs1)Nc1cccc(-c2nc3cc4ccccc4cc3[nH]2)c1 | 24.7%
COc1ccc(Cl)cc1-c1nc(SCC(N)=O)n[nH]1 | -2.75%
O=C(OCC#CCSc1nnc(-c2cccc3ccccc23)o1)c1ccco1 | -8%
COc1ccc(Nc2nc(-c3c[nH]c4ccccc34)cs2)cc1 | 27.9%
CCc1ccccc1NC(=O)c1nnn(CC(=O)Nc2cccc(C)c2C)c1N | -15.5%
COc1ccccc1N1CCN(C(=O)c2cccc3c(=O)c(C)c(-c4ccccc4)oc23)CC1 | -17.4%
COc1ccccc1NC(=S)NC(=O)C(C)(C)C | -8.6%
CCc1ccc2[nH]c(=O)c(CN(Cc3ccccc3)C(=O)Nc3ccccc3OC)cc2c1 | -15.6%
COC(=O)c1ccc(C)c(NC(=O)CN(c2cc(OC)ccc2OC)S(C)(=O)=O)c1 | -2.55%
N#CC1(C#N)COC23CCCCC2C1(C#N)C(=N)O3 (stereo not drawn) | 1.01%
COc1ccc(OC)c(-c2cc(C(=O)Nc3c(C)nn(Cc4ccccc4)c3C)no2)c1 | 10.4%
Cc1nc2ccccc2n1CC(=O)NCc1ccccc1 | -9.25%
CCN1CCN(C(=O)c2ccc3c(=O)n(Cc4ccccc4OC)c(=S)[nH]c3c2)CC1 | -14.1%
CC(C)Cc1nc2ccc(N)cc2[nH]1 | -1.44%

Structure (SMILES) | inhibition
Cc1[nH]c2ccccc2c1C(=O)COC(=O)c1ccc([N+](=O)[O-])s1 | 30.4%
Cc1ccc(NC(=O)CSc2nnc(C3CCCCC3)n2N)cc1F | -11.3%
O=C(c1cccnc1Nc1ccc2c(c1)CCC2)N1CCOCC1 | -48.3%
O=C(Nc1cccn(Cc2c(Cl)cccc2Cl)c1=O)c1ccccc1Cl | -11.1%
CCCn1c(N)c(C(=O)COC(=O)c2c(C)noc2C)c(=O)n(C)c1=O | 3.88%
CCOC(=O)C1=CSC2=NS(=O)(=O)CCN12 | -14.2%
O=C(CCN1C(=O)COc2ccccc21)NCCN1CCOCC1 | -33.9%
C#CCn1c(=NC(=O)c2cc(Cl)sc2Cl)sc2cc(S(N)(=O)=O)ccc21 | 7.48%
CCN(CC)S(=O)(=O)c1ccc(C(=O)N2CCN=C2SCc2cccnc2)cc1 | 9.39%
Cc1ccc(Nc2cc(C)c3c(O)cccc3n2)cc1C | 28.9%
Cc1ccc(Nc2cc(C)c3ccc(O)cc3n2)cc1C | -9.87%
Cc1cc(Nc2ccccc2)nc2cc(O)ccc12 | 7.5%
Cc1cc(O)ccc1Nc1nc2ccccc2nc1Nc1ccc(O)cc1C | 23.1%
c1ccc(-n2cnc3cc(NCc4ccccn4)ccc32)cc1 | -5.78%
CCOC(=O)c1[nH]c2ccccc2c1NC(=O)C(C)(C)C | -11%
Cn1cc(C(CC(=O)O)C(=O)O)c2ccccc21 (stereo not drawn) | -12.2%
CCOc1ccc(-n2c(SCc3nc(-c4ccc(C)cc4)no3)nnc2-c2ccncc2)cc1 | -16.5%
c1cncc(-c2nc(N3CCOCC3)c3ccccc3n2)c1 | -16.8%
O=c1[nH]c2cc3c(cc2cc1CN(CCc1ccccc1)Cc1nnnn1CC1CCCO1)OCO3 (stereo not drawn) | -25.9%
CCn1c(=O)c(=O)[nH]c2cc(C(=O)NCC3CCCCC3)ccc21 | -9%
CCOC(=O)CNS(=O)(=O)c1c(C)noc1C | -22.1%
CC1=CC2=NC(=O)/C(=C\c3cc(C)n(-c4ccc(F)cc4)c3C)C(=N)N2O1 | -3.44%
Cc1ccc(C(=O)CSC2=C(C#N)C(c3ccco3)CC(=O)N2)c(C)c1 (stereo not drawn) | 5.92%

Structure (SMILES) | inhibition
COCCNC(=S)N(Cc1cccnc1)Cc1ccc(OC)c(OC)c1 | -2.44%
COc1ccc(NC(=O)ON=C2c3ccccc3-c3ccccc32)cc1 | -8.68%
COC(=O)c1cc(C#N)c(Oc2ccccc2OC)nc1C | -4.37%
O=C(Cn1nc(C(F)(F)F)c2c1CCCCC2)N1CCOCC1 | -3.81%
Cc1ccc2occ(/C=N/O)c(=O)c2c1 | 19.3%
C#CCOc1ccc(/C=C2\SC(=S)N(Cc3cccnc3)C2=O)cc1 | -3.35%
c1ccc2oc(SCc3cn4ccccc4n3)nc2c1 | -8.39%
Cc1cc(NC(=O)c2ccco2)ccc1-n1cnnn1 | -22.4%
CCOc1ccccc1Nc1nc2ccccc2n2cnnc12 | 1.65%
CCn1c(=O)c2c(O)cc(=O)oc2c2ccccc21 | 5.61%
Cc1nc([N+](=O)[O-])c(Br)n1CC(=O)c1ccccc1 | 23.7%
C=CCNc1ncnc2ccc(Br)cc12 | -12.8%
O=c1c2c(-c3ccccc3)csc2nc2c3ccccc3c(NCCN3CCOCC3)nn12 | 8.44%
COc1ccc(NC(=O)CSc2nnc(-c3cccs3)n2Cc2ccco2)cc1OC | -16.9%
CCSc1nc(C2CC2)cc(-c2cccs2)c1C#N | -1.65%
c1ccc2cc(CSCc3nc4ccccc4[nH]3)ccc2c1 | 13.8%
Cc1ccc(NC(=O)COC(=O)C2(c3ccc(Cl)cc3)CCCC2)cc1 | -16.8%
O=C(CSc1nnc(-c2cccnc2)o1)OC1CCCCC1 | -25.1%
COc1cccc(NS(=O)(=O)c2c(C)cc(C)cc2C)c1 | 7.36%
c1ccc2c(C3=NNC(=NC4CC4)SC3)c[nH]c2c1 | -24.9%
COc1ccc(NC(=O)CSc2nc(C)cs2)cc1OC | -5.4%
